# Among all 320,000 compounds or so, about 1,300 (0.41%) were called active. Roughly 3% stayed inconclusive and do not appear here. No rule for the calls is given here. A selection follows. Entries with a potency or affinity are not part of this list.
# Assay: growth inhibition of non-replicating M. tuberculosis (AID 488890);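 also: plate controls were DMSO cells for no effect and high antibiotic wells for full effect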
# Details: Mycobacterium tuberculosis non-replicating, at 25 µM, stronger effect = higher value
row,SMILES,inhibition [%]
1,CC(C)c1onc(C(=O)NCc2ccccc2)c1[N+](=O)[O-],44.9
2,Cc1cc(N2CCN(c3ccccc3)CC2)nc(N)n1,-1.71
3,Cc1cc(Cl)nc(-n2nc(C)cc2C)n1,27.1
4,CCCc1nc(C)cc(N2CCN(c3ccccc3)CC2)n1,-3.49
5,Cc1cc(C)n(-c2nc3ccccc3nc2N2CCC(C)CC2)n1,34
6,COc1ccccc1OCc1ccc(C(=O)NCC2CCCO2)cc1 (configuration not stated),1.26
7,Cc1cccc(N2CCN(C(=O)c3ccc(CS(=O)Cc4cccc(Cl)c4)o3)CC2)c1C (configuration not stated),28.5
8,Cn1nc(C(=O)NCCN2CCOCC2)c2ccccc2c1=O,-5.46
9,CC(=O)O/C(=C\c1cn(C(C)=O)c2ccccc12)C(=O)O,-6.32
10,CC(=O)n1cc(C=C2C(=O)NC(=O)NC2=O)c2ccccc21,0
11,Cc1ccc2c(c1)N(C)/C(=C/c1cccc[n+]1CCO)S2,6.55
12,O=C(O)Cc1ccc(NS(=O)(=O)c2c(Cl)cccc2Cl)cc1,-11.9
13,CCNc1nc(N2CCCC2)nc(N2CCCC2)n1,75.5
14,CC(C)(C)Nc1nc(N2CCCC2)nc(N2CCCC2)n1,59.5
15,CCOC(=O)[C@@H]1[C@H]2COc3cc(OC)ccc3[C@H]2N2C(=O)N(c3cccc(Cl)c3)C(=O)[C@]12C,1.05
16,COc1cc2[nH]c(=O)c(C(=O)NCCCN3CCOCC3)c(O)c2cc1OC,1.72

row,SMILES,inhibition [%]
1,O=C(NCCCN1CCOCC1)c1c(O)c2ccccc2[nH]c1=O,-0.01
2,CCc1ccc(C(=O)Nc2cc3c(cc2Cl)OCCCO3)cc1,42
3,O=C(O)C1CCN(C(=O)CCN2C(=O)S/C(=C\c3ccccc3)C2=O)CC1,1.98
4,CCCCn1c(=O)c(CCC(=O)OCC(=O)Nc2cc(Cl)ccc2OC)nc2ccccc21,-2.09
5,COC(=O)[C@H](CCSC)NC(=O)NCCc1ccc(F)cc1,-16.4
6,CCCCCn1c(=O)c2ccccc2n2c(=S)[nH]nc12,-0.64
7,CCCCn1c(=O)c2ccccc2n2c(=S)[nH]nc12,-11.3
8,Cc1ccc(Sc2ncnc3onc(C)c23)cc1,72.5
9,Cc1ccccc1Sc1ncnc2onc(C)c12,5.13
10,COc1ccc(Sc2ncnc3onc(C)c23)cc1,58.2
11,COC(=O)c1ccccc1Sc1snnc1C,-5.51
12,CN(C)S(=O)(=O)c1ccc(NC(=O)COC(=O)C2CC3CCCC(C2)C3=O)cc1 (configuration not stated),14.8
13,COc1ccc(-n2c(O)c(C=NCCCn3ccnc3)c(=O)[nH]c2=O)cc1,-3.58
14,Cc1cc(NC(=O)CN2CCN(c3ccccc3O)CC2)no1,3.86
15,CCCCn1c(=O)c(C=Nc2cc([N+](=O)[O-])ccc2OC)c(O)n(CCCCl)c1=O,64
16,CCCCN1CC(C(=O)NC2CCCCC2)CC1=O (configuration not stated),-9.76

# Source: PubChem BioAssay AID488890 (Southern Research Specialized Biocontainment Screening …, 2010)
